KDM5B inh: inhibitors of human KDM5B histone demethylase | 220,000 compounds, 2.6% hits | KDM5B demethylase, FDH-coupled NADH fluorescence (FDH is formaldehyde dehydrogenase) | Potency, µM (highest dose often 57.7 µM), most hits filed as inhibitors; active means well fitted inhibition curve with a large enough effect; further: 0% is about no effect; nearly all actives have a fitted effect of over 70% in size
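Measured: NADH fluorescence change, 30 min, RT. System: KDM5BΔAP 200 nM final, H3K4me3 peptide, α-KG, Fe(II), ascorbate, NAD⁺ plus FDH, pH 7.5 HEPES. Compounds: titrated, 10 min pre-incubation with enzyme.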
An asterisk follows results filed as active; [ ] = remark or other dose. This is one part of a sample in which hits are shown more often than they occur. Potency means the concentration at half of the fitted maximal effect.

Results for O=C1CCCC2=C1C(c1cc(Cl)c(O)c(Cl)c1)C1=C(CCCC1=O)O2 ?
KDM5B inh: inactive

How did COc1ccc(CCn2cnc3c2c(=O)n(C)c(=O)n3C)cc1 do in these assays?
KDM5B inh: inactive

What do the screens show for `CCS(=O)(=O)N1CCc2ccc(NC(=O)Nc3ccc(C)c(C)c3)cc21`?
KDM5B inh: inactive

What do the screens show for `CCC(Sc1nncn1CCOC)C(=O)c1ccc(OC)cc1` (stereo not drawn)?
KDM5B inh: inactive

What do the screens show for `COc1ncc(-c2cc(C(=O)NCc3cccnc3)c3c(c2)N(C)CCO3)cn1`?
KDM5B inh: inactive

Results for Cc1ccc(C(=O)N2CCC(c3n[nH]c(=O)n3Cc3ccc(F)cc3)CC2)cc1F ?
KDM5B inh: inactive

What do the screens show for `Cc1noc(C)c1C(=O)N[C@@H]1CN(c2ncccn2)C[C@H]1CN(C)C`?
KDM5B inh: 32µM*

What do the screens show for `Cc1cc(C)cc(OCCN(C)C(=O)Cc2c[nH]c3ccccc23)c1`?
KDM5B inh: inactive

How did COCCN(C)C[C@@H]1CN(C(=O)c2ccc(-c3ccc(C)o3)cc2)C[C@@H]1CO do in these assays?
KDM5B inh: inactive

How did COc1cc(C)c(C(C)C)cc1S(=O)(=O)N1CCC(C)CC1 do in these assays?
KDM5B inh: inactive

What do the screens show for `O=C(C1CCCC1)N1Cc2ccccc2NC(=O)C12CCNCC2`?
KDM5B inh: inactive

What do the screens show for `CN1Cc2cccn2CC1CNC(=O)NC1CCCCC1` (stereo not drawn)?
KDM5B inh: 28µM*

Results for COc1cccc(Nc2cc3c(cn2)CN(Cc2cccnc2)CCN3)c1 ?
KDM5B inh: inactive

Results for Cc1cn2c(=O)cc(CN3CC[C@@](C)(O)[C@@H](O)C3)nc2s1 ?
KDM5B inh: 32µM*

How did COc1ccc(S(=O)(=O)Nc2ccc(CCc3nc4ccccc4n3C)cc2)cc1 do in these assays?
KDM5B inh: inactive

Results for CC(=O)c1cc2c(cc1NC(=O)CSc1nnc(C3CC3)o1)OCO2 ?
KDM5B inh: inactive

What do the screens show for `CC(C)OCC(O)Cn1c(N2CCCCCC2)nc2c1c(=O)[nH]c(=O)n2C` (stereo not drawn)?
KDM5B inh: inactive

What do the screens show for `COc1ccc(C(=O)N[C@H]2CO[C@H]3[C@@H]2OC[C@@H]3n2nnnc2-c2ccc3c(c2)OCO3)cc1`?
KDM5B inh: inactive

What do the screens show for `CCCn1nc(C(=O)OCc2cccc(Cl)c2)c2ccccc2c1=O`?
KDM5B inh: inactive

How did CCCNC(=O)Cn1ccn2nc(-c3ccccc3)c(CO)c2c1=O do in these assays?
KDM5B inh: inactive

What do the screens show for `Cc1cccc(C)c1NC(=O)CN1CCN(Cc2nc3ccccc3o2)CC1`?
KDM5B inh: inactive

Results for O=C(O)c1cccc(NC(=O)c2ccc(Cl)s2)c1 ?
KDM5B inh: inactive

How did O=C(CN1CCN(C(=O)c2cc(-c3ccccc3)nc3ccccc23)CC1)NC1CC1 do in these assays?
KDM5B inh: inactive

How did Cn1nc(C(=O)N2CCN(c3ccccc3Cl)CC2)c2ccccc2c1=O do in these assays?
KDM5B inh: inactive

Results for CCC1Oc2ccc(NC(=O)c3ccccc3Cl)cc2CN(Cc2ccccc2F)C1=O (stereo not drawn) ?
KDM5B inh: inactive

What do the screens show for `Cc1ccc2[nH]cc(C(C(=O)O)N3CCN(Cc4nonc4C)CC3)c2c1` (stereo not drawn)?
KDM5B inh: inactive

Results for CN1C(=O)CC[C@]2(C(=O)NCc3ccc(Cl)cc3)CCCC[C@@H]12 ?
KDM5B inh: inactive

What do the screens show for `O=C(C1CCCCC1)N1Cc2[nH]cnc2C[C@H]1c1nc(-c2ccc3ccccc3c2)no1`?
KDM5B inh: 32µM*

How did COc1ccc(CNC(=O)Nc2ccccc2)cc1 do in these assays?
KDM5B inh: inactive

Results for O=C(Cn1ccc2ccc(Cl)cc21)NCC1CCC(C(=O)O)CC1 (stereo not drawn) ?
KDM5B inh: inactive

How did Cc1nc(-n2nc(C)c(Cl)c2C)sc1C(=O)N1CCCCC1 do in these assays?
KDM5B inh: inactive

How did CCOCC(=O)N1CCC(Nc2nccnc2OC)CC1 do in these assays?
KDM5B inh: 28µM*

Results for Cc1cccc(OC[C@H]2C[C@@H](NC(=O)c3ccc(C#N)cc3)[C@H](O)[C@@H]2O)n1 ?
KDM5B inh: inactive

Results for COc1ccccc1CC(=O)N1CCc2nn(C)c(=O)n2CC1 ?
KDM5B inh: inactive

Results for O=C(/C=C/c1ccc(Cl)cc1)c1ccc2ccccc2c1O ?
KDM5B inh: inactive

What do the screens show for `Cc1ccc(-c2cc3c(=O)n(CCNC(=O)c4ccc(Cl)cc4)ccn3n2)cc1C`?
KDM5B inh: 14µM*

Results for CO[C@H]1[C@H](NC(=O)Cc2c[nH]c3ccccc23)c2ccccc2C12CCNCC2 ?
KDM5B inh: inactive

What do the screens show for `COc1cccc(CNC(=O)C2Cn3cccc3C(=O)N2Cc2cccnc2)c1` (stereo not drawn)?
KDM5B inh: inactive

How did Cn1ccc2cc(-c3csc(CN4CC(C)(NC(=O)C5CC5)C4)n3)ccc21 do in these assays?
KDM5B inh: inactive

How did Nc1nc(Nc2ccc(Cl)cc2Cl)nc(-c2cc3ccccc3o2)n1 do in these assays?
KDM5B inh: inactive

How did C=CCn1cc(CN2CCC(Oc3ccc4ccccc4c3)(C(=O)O)CC2)cn1 do in these assays?
KDM5B inh: inactive

What do the screens show for `COc1cc(C#N)ccc1OCC(=O)c1ccc2c(c1)OCCCO2`?
KDM5B inh: inactive

Results for CCn1c(=O)c2ccnn2c2ccc(C(=O)NCCc3cccnc3)cc21 ?
KDM5B inh: 32µM*

What do the screens show for `CCC(C)Oc1ccccc1/C=C(\C#N)c1nc2ccccc2[nH]1` (stereo not drawn)?
KDM5B inh: inactive

What do the screens show for `CC1CCN(C(=O)c2ccccc2OCC2CCCN(Cc3cccnc3)C2)CC1` (stereo not drawn)?
KDM5B inh: inactive

How did Cc1ccc(C2Cn3cnc(C(=O)N4CCC(C(=O)NCCC5=CCCCC5)CC4)c3CO2)cc1 (stereo not drawn) do in these assays?
KDM5B inh: inactive

What do the screens show for `O=S(=O)(Nc1cccn2nc(C3CC3)nc12)c1cccnc1`?
KDM5B inh: 3.5µM*

Results for O=C(CCC1CCCC1)Nc1nc2ccccc2s1 ?
KDM5B inh: inactive

How did COc1ccc(-c2nc(NC(=O)Cn3cnc4c3c(=O)n(C)c(=O)n4C)sc2C)cc1 do in these assays?
KDM5B inh: inactive

How did Cc1ccc(CNC(=O)CSc2nc3ccsc3c(=O)n2CCC(C)C)cc1 do in these assays?
KDM5B inh: inactive

Results for COCCN1Cc2ccc(NCC(C)C)nc2C(C)(C(=O)NCc2cccnc2)C1 (stereo not drawn) ?
KDM5B inh: 32µM*

Results for CC1CCCN(C(=O)C2CCCN(c3cnc4nccnc4c3)C2)C1 (stereo not drawn) ?
KDM5B inh: inactive

Results for CCC(O)CNc1ccc(-c2nc(COC)no2)cn1 (stereo not drawn) ?
KDM5B inh: 32µM*

What do the screens show for `O=C(c1cc2n(n1)CC(c1ccc(Br)cc1)OC2)N1CCOCC1` (stereo not drawn)?
KDM5B inh: inactive

Results for CCOC(=O)C1CCN(C(=O)Cc2ccc(N(Cc3ccccc3)C(=O)c3ccco3)cc2)CC1 ?
KDM5B inh: inactive

Results for Cc1ccc(CNC(=O)C2(CCO)CCN(Cc3ccccc3)C2)o1 (stereo not drawn) ?
KDM5B inh: inactive

Results for O=C(NCc1cccnc1)c1ccc2c(c1)-c1ccccc1C2 ?
KDM5B inh: inactive

High-throughput results as filed in PubChem BioAssay.
